# ALOX15B inhib: blocks human 15-lipoxygenase 2 activity; O15296; purified 15hLO-2, xylenol orange hydroperoxide absorbance; Potency, µM (highest dose often 57.1 µM), without a hit: at the top dose activity change, negative = inhibition, most hits filed as inhibitors; 110,000 tested, 0.56% active; AID 881; note: % is set by controls: 0 for no effect and ±100 for the full control effect; nearly all actives have a fitted effect of over 60% in size
#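 Purified human 15hLO-2 (50 nM) preincubated 15 min with compound, then 45 uM arachidonic acid for 90 min at RT in 25 mM Hepes pH 7.5, 0.01% Triton X-100. Hydroperoxide detected by Fe-xylenol orange; 573/405 nm absorbance ratio.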
# Casp7 inh: blocks human caspase-7 allosterically or competitively; P55210; recombinant caspase-7, Ac-DEVD-AFC fluorescence rate; Potency, µM (top dose mostly 57.5 µM), for the others: at the highest dose activity change, negative = inhibition, usual class: inhibitors; 75,000 tested, 0.02% active; AID 889; active = well fitted inhibition curve with a large enough effect in the main read-out, with a control signal flat, not every such curve was filed as active; inconclusive = small, poorly fitted or top-dose-only effect, or a change in a side signal; note: % of control where 0% means no effect
# USP2a inhib: inhibitors of human ubiquitin-specific protease USP2a; USP2a enzymatic assay, qHTS inhibition; O75604; AID 927; 60,000 tested, 0.1% active; Potency, µM (titrated, usually from 38.3 µM), without a hit: at the highest dose activity change, negative = inhibition, usual class: inhibitors; note: nearly all actives have a fitted effect of over 60% in size
#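 Inhibition is measured in a cell-free coupled assay with 20 nM USP2 core, 20 nM Ub-PLA2 and 20 uM NBD C6-HPC, 2.5 h incubation. Activity normalized to NEM control.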
# Casp1 inh: allosteric or competitive inhibitors of human caspase-1 | 75,000 tested, 0.03% active | Potency, µM (titrated, usually from 57.5 µM), inactives show at the highest dose activity change, negative = inhibition, usual class: inhibitors | AID 900 | P29466 | Caspase-1 enzyme, Ac-WEHD-AFC fluorogenic rate;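 note: plate controls were vehicle for no effect and no substrate for full effect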
# 15-hLO inh: inhibitors of human 15-lipoxygenase (ALOX15); purified 15hLO-1, xylenol orange hydroperoxide absorbance; Potency, µM (series often up to 57.1 µM), for inactives: at the highest dose activity change, negative = inhibition, most hits filed as inhibitors; 74,000 tested, 1.4% active; AID 887; note: % is set by controls: 0 for no effect and ±100 for the full control effect; nearly all actives have a fitted effect of over 55% in size
#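 Quantitative HTS in 25 mM Hepes pH 7.5 containing 0.01% Triton X-100: human 15hLO-1 at 40 nM, arachidonic acid at 50 uM, 6 min turnover. Product quantified via ferrous oxidation/xylenol orange, 573:405 nm absorbance ratio.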
# * hit, by the source's call; ? = inconclusive; / = no result given; [ ] = dose if it differs, or a comment. Only a selection was taken, and hits are over-represented in it overall. Unless noted, calls come from the whole dose curve; as a rule, active = well fitted curve in the direction sought with a large enough effect; inconclusive = small, poorly fitted or top-dose-only effect, or another doubt; inactive = no such curve, though single readings can be large; an effect the other way counts as inactive or inconclusive. Potency is the fitted concentration of half-maximal effect.
SMILES,ALOX15B inhib,Casp7 inh,USP2a inhib,Casp1 inh,15-hLO inh
CCC(C)c1ccc(O)c(N)c1 (stereo not drawn),?,0.4%,35.5%,-0.2%,12.6µM*
Cc1ccc(C2C(C#N)=C(N)Oc3cc4c(cc32)OCO4)cc1 (stereo not drawn),-8.2%,-18.6%,5.4%,?,?
Brc1ccc2c(c1)c1nc3ccccc3nc1n2CCN1CCOCC1,/,-9.1%,/,-5.6%,31.6µM*
N#CC1=C2SCN(Cc3ccco3)CN2C(=O)CC1c1ccc(Cl)cc1 (stereo not drawn),?,-12.6%,23.7%,-5.3%,12.6µM*
COCc1cc(CN2CCCC2)c(O)c2ncccc12,43.4%,-6.1%,49.2%,-6.3%,2.51µM*
Cc1ccc(-c2nc3ncccn3c2Nc2ccc3c(c2)OCO3)o1,/,-7.8%,12.6%,-6.9%,-20.7%
COC(=O)CSc1nc(N2CCCCC2)c2c(c1C#N)CCCC2,-7.4%,-1.6%,12.6µM*,-2.3%,-20.6%
O=C(O)c1ccc(Cl)c2c1C1C=CCC1C(c1ccccn1)N2 (stereo not drawn),6.8%,?,/,?,15.8µM*
CCc1ccc(NS(=O)(=O)c2ccc3[nH]cc(C(=O)N4CCCCC4)c(=O)c3c2)cc1,-11.8%,-0.3%,44.6%,-0.5%,3.98µM*
CCOC(=O)NC1(NC2CCCCC2)Oc2ccccc2O1,-19.6%,7.8%,-14.4%,0.8%,25.1µM*
O=C(c1ccccc1)N1CCN(c2ccc(NCc3ccc4c(c3)OCO4)cc2)CC1,20µM*,-3.4%,/,-0.1%,25.1µM*
COc1cc(OC)c(C2CC(=O)N3CN(c4ccccc4C)CSC3=C2C#N)cc1OC (stereo not drawn),?,-21.0%,35.8%,-14.9%,?
Cc1occc1-c1nnc(SCC(=O)c2cc3ccccc3oc2=O)o1,-7.5%,?,?,/,12.6µM*
CN(C)c1ccc(NC(=O)CCCc2ccccc2)cc1,-12.9%,-1.1%,0.9%,0.0%,10µM*
COc1cc2c(cc1OC)C(=O)N(C)CC2,-5.2%,0.2%,/,-3.6%,-3.8%[25.6 µM]
Cc1cnc(CNc2ncnc3ccc(-c4cccc(C#N)c4)cc23)cn1,2.3%,-5.2%,13.6%,-2.6%,-5.4%
O=C(O)CCC(=O)Nc1ccc(N2CCCCCC2)cc1,-1.5%,-1.4%,-9.2%,-10.8%,-18.3%
CC(=O)N1CC[C@H]2CC(=O)CC[C@@]21C,-0.2%[0.0915 µM],/,/,/,/
O=C1N=C(c2ccccc2)S/C1=C\c1cccs1,10µM*,/,/,/,/
CCCn1c(C)nc2c(NCCCN3CCCCC3C)nc(C)nc21 (stereo not drawn),3.7%,-0.2%,/,0.0%,-6.3%
O=C(NCCCCN1CCCC1)c1ccc(-n2c(=O)c(=O)[nH]c3ccccc32)cc1,/,-1.5%,/,-5.1%,-0.8%
Cc1cc(NC(=O)CCCC(=O)N(CC(=O)NC2CCCCC2)c2ccccc2)no1,5.7%,-12.1%,22.6%,-13.5%,25.1µM*
COc1ccc(-c2cc(C(=O)N/N=C/c3ccc(OC)c(OC)c3)[nH]n2)cc1,/,-0.9%,/,-3.4%,-4.1%
Cc1ccc(C2C(C#N)=C(N)Oc3n[nH]c(-c4cccs4)c32)s1 (stereo not drawn),-3.4%,-3.7%,7.6%,-0.8%,25.1µM*
Cc1occc1-c1nnc(SCC(=O)N2CCOCC2)o1,-6.0%[11.4 µM],-0.4%,-9.9%,1.8%,1.7%
SMILES,ALOX15B inhib,Casp7 inh,USP2a inhib,Casp1 inh,15-hLO inh
Cc1ccc(C(=O)N2CCN(c3ccc(NC(=S)NC(=O)Cc4ccccc4)cc3)CC2)cc1,12.6µM*,/,/,/,/
CCc1ccc(NS(=O)(=O)c2ccc3[nH]cc(C(=O)NCC4CCCO4)c(=O)c3c2)cc1 (stereo not drawn),43.3%,-0.6%,46.4%,-2.9%,-16.3%
CC(C)(C(=O)O)c1ccc([C@@H](O)CCCN2CCC(C(O)(c3ccccc3)c3ccccc3)CC2)cc1,-1.1%,-0.1%,9.0%,2.9%,-5.4%
O=C(Nc1ccc2[nH]c3c(c2c1)CCCC3)c1ccco1,-19.3%,-23.4%,0.9%,?,15.8µM*
N#CC1=C(N)SC2(CCCCC2)SC1c1ccccc1 (stereo not drawn),?,-1.5%,28.7%,-3.0%,25.1µM*
O=c1c(O)c(-c2cc(O)c(O)c(O)c2)oc2cc(O)cc(O)c12,?,-7.4%,84.7%[17.1 µM],-4.7%,2.51µM*

# Screens as filed in PubChem.
